# Measurements published in the supplement of paper PMC4954754.
# “And” between values parts separate entries of the source, which are not always exact repeats. Identical values can stand only once. ± gives the uncertainty stated by the source.
# Test system: HEK293T-Rex ERSE-FLuc
# Test: ERSE-FLuc reporter activation, triplicate confirmation, relative to 500 nM thapsigargin (% of thapsigargin); higher = stronger ATF6/ERSE reporter activation
# Settings: 6.8 µM; 18 h; screen: confirmation
# Experimental: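 HEK293T-Rex cells stably expressing the ERSE-firefly luciferase (BiP promoter, ATF6-preferring) or XBP1-splicing Renilla luciferase (IRE1/XBP1s) reporter, 1536-well plates, compound at 6.8 µM for 18 hr at 37 °C; luminescence read […] and expressed as % activation = 100*(compound - median DMSO)/(median 500 nM thapsigargin - median DMSO). Primary screen was single-pass; confirmation screen in triplicate (mean ± SD).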
row,Compound,ERSE-FLuc reporter activation
1,CNc1ccc2oc(C[C@H]3O[C@@]4(CC[C@H]3C)O[C@H]([C@H](C)C(=O)c3ccc[nH]3)[C@H](C)C[C@H]4C)nc2c1C(=O)O,63.9 ± 3.1
2,O=C(CCCN1CCC2(CC1)C(=O)NCN2c1ccccc1)c1ccc(F)cc1,163 ± 21
3,O=C(CCCN1CCC2(CC1)C(=O)N(Cc1cccc(F)c1)CN2c1ccccc1)c1ccc(F)cc1,215 ± 16
4,CC(=O)NC1C(OC2OC(CC(O)C3OC(n4ccc(=O)[nH]c4=O)C(O)C3O)C(O)C(O)C2NC(=O)/C=C\CCCCCCCCCC(C)C)OC(CO)C(O)C1O (stereo not given),162 ± 5.7
5,C/C=C(/C)C(=O)O[C@H]1C(C)=C2[C@H]([C@@H]1OC(=O)CCCCCCC)[C@@](C)(OC(C)=O)C[C@H](OC(=O)CCC)[C@@]1(O)[C@H]2OC(=O)[C@@]1(C)O,109 and 88
